# ChEMBL document CHEMBL2218924, “A broad activity screen in support of a chemogenomic map for kinase signalling research and drug discovery” (Biochem J, 2013)
# Experiments:
# [1] = molecular target: PAS domain-containing serine/threonine-protein kinase (Homo sapiens) (UniProt Q96RG2); settings: at 1 µM
# [2] = molecular target: Serine/threonine-protein kinase PAK 6 (Homo sapiens) (UniProt Q9NQU5); settings: at 1 µM
# [3] = molecular target: Serine/threonine-protein kinase PAK 6 (Homo sapiens) (UniProt Q9NQU5); settings: at 10 µM
# [4] = molecular target: PAS domain-containing serine/threonine-protein kinase (Homo sapiens) (UniProt Q96RG2); settings: at 10 µM
# [5] = molecular target: Activated CDC42 kinase 1 (Homo sapiens) (UniProt Q07912); settings: at 10 µM
# Chain of Activated CDC42 kinase 1 (Homo sapiens) (Q07912 whole entry, looked up): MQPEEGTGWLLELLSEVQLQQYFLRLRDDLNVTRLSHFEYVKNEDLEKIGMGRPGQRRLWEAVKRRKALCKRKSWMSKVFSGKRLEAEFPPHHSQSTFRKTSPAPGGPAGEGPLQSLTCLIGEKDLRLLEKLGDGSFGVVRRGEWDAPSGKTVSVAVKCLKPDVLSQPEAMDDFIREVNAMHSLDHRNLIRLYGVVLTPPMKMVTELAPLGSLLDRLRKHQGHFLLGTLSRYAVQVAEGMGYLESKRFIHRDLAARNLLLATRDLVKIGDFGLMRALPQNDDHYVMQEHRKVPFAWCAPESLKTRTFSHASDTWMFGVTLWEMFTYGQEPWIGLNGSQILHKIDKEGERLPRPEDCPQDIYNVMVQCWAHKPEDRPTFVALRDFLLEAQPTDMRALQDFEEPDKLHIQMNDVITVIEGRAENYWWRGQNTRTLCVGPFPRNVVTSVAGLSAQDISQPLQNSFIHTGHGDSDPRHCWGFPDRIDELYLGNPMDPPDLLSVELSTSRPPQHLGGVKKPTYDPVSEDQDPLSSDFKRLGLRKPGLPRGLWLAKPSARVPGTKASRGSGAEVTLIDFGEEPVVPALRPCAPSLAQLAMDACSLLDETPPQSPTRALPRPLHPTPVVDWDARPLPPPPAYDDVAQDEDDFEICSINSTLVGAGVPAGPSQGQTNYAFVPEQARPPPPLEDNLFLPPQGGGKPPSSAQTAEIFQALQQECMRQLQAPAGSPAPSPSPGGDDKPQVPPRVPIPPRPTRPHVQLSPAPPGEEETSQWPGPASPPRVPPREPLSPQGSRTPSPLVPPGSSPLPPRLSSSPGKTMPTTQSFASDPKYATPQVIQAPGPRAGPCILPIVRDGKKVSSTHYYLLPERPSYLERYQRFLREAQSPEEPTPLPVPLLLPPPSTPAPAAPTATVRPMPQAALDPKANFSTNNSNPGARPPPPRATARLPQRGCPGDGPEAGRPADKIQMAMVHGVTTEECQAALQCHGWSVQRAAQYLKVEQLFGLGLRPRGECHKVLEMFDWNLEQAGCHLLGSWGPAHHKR
# [6] = molecular target: ALK tyrosine kinase receptor (Homo sapiens) (UniProt Q9UM73); settings: at 1 µM
# Chain of ALK tyrosine kinase receptor (Homo sapiens) (Q9UM73 19-1620 limits assumed): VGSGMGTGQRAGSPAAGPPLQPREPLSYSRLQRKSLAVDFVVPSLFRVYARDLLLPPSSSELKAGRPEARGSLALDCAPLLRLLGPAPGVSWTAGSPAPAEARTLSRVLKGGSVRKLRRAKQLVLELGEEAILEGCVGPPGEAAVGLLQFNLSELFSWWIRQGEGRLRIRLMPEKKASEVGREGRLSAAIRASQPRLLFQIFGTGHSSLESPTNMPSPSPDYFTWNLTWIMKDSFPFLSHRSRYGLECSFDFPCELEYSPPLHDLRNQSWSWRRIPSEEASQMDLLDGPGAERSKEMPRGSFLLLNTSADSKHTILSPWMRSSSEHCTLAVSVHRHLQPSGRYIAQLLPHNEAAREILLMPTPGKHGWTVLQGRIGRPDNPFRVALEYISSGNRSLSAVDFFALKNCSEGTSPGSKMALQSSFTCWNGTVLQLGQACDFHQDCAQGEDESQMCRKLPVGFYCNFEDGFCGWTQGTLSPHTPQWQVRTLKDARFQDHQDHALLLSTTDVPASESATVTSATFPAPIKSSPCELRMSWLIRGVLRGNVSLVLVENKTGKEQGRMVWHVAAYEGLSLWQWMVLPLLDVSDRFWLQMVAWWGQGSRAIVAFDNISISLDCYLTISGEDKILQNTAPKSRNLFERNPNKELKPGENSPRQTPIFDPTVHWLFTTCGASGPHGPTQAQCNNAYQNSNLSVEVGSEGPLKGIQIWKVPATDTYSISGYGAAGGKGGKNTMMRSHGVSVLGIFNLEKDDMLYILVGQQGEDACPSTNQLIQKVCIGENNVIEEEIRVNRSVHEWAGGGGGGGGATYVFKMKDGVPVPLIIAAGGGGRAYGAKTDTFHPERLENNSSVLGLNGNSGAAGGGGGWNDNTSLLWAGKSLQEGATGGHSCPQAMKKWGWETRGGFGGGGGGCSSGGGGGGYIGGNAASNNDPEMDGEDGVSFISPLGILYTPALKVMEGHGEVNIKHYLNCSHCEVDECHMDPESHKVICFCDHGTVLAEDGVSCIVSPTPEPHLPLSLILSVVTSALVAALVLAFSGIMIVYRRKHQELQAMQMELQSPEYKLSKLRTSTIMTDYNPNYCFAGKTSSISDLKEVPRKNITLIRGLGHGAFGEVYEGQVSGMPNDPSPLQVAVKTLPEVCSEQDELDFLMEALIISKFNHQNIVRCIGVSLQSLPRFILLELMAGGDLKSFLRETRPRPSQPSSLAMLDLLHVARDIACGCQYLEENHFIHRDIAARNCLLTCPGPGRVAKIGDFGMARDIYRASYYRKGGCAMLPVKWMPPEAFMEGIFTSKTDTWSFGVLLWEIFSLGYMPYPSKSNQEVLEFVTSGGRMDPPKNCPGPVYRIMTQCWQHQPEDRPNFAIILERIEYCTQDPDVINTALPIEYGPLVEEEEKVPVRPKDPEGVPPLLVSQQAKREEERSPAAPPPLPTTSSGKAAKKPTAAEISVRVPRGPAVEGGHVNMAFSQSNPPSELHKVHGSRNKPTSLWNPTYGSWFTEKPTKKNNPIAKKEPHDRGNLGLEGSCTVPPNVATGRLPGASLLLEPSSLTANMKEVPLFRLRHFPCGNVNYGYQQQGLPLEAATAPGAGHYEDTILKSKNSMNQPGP
# [7] = molecular target: ALK tyrosine kinase receptor (Homo sapiens) (UniProt Q9UM73); settings: at 10 µM
# [8] = molecular target: Activated CDC42 kinase 1 (Homo sapiens) (UniProt Q07912); settings: at 1 µM
# [9] = molecular target: Serine/threonine-protein kinase PAK 5 (Homo sapiens) (UniProt Q9P286); settings: at 1 µM
# [10] = molecular target: Serine/threonine-protein kinase PAK 5 (Homo sapiens) (UniProt Q9P286); settings: at 10 µM
# Chain of PAS domain-containing serine/threonine-protein kinase (Homo sapiens) (Q96RG2 whole entry, the tested form may be a part): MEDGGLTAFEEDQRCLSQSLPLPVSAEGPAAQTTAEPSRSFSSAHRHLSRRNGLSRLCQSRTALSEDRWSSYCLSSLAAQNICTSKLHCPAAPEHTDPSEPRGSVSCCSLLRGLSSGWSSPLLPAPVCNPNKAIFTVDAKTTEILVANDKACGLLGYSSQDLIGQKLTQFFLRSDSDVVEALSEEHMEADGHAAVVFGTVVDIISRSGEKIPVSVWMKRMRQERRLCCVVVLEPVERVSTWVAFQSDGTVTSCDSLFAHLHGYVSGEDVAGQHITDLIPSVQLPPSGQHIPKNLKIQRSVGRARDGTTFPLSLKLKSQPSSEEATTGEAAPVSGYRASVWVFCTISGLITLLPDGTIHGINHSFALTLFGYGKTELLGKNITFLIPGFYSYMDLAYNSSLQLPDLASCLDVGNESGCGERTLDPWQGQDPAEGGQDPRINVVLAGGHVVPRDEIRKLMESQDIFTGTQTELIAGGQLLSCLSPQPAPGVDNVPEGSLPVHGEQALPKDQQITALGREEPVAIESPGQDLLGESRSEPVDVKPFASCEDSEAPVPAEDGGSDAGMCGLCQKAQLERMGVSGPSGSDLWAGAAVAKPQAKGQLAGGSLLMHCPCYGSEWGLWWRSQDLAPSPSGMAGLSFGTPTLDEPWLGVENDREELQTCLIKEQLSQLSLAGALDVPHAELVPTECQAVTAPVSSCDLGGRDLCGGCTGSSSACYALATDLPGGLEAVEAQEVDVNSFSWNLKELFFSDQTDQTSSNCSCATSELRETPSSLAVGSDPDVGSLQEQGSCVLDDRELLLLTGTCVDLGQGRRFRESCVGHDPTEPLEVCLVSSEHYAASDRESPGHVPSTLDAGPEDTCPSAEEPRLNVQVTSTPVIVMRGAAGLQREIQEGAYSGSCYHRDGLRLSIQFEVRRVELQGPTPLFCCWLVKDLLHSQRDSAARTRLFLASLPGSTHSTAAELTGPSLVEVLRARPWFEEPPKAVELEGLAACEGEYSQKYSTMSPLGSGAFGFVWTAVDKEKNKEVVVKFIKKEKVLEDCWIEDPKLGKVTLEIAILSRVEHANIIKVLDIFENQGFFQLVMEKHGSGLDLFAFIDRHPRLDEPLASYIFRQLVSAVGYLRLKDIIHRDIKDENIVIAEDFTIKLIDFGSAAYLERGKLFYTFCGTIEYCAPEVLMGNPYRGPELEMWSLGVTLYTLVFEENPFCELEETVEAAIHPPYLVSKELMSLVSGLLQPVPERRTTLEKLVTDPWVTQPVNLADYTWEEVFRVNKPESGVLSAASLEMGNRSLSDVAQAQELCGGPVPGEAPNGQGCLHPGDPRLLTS
# Chain of Serine/threonine-protein kinase PAK 6 (Homo sapiens) (Q9NQU5 whole entry, looked up, the tested form may be a part): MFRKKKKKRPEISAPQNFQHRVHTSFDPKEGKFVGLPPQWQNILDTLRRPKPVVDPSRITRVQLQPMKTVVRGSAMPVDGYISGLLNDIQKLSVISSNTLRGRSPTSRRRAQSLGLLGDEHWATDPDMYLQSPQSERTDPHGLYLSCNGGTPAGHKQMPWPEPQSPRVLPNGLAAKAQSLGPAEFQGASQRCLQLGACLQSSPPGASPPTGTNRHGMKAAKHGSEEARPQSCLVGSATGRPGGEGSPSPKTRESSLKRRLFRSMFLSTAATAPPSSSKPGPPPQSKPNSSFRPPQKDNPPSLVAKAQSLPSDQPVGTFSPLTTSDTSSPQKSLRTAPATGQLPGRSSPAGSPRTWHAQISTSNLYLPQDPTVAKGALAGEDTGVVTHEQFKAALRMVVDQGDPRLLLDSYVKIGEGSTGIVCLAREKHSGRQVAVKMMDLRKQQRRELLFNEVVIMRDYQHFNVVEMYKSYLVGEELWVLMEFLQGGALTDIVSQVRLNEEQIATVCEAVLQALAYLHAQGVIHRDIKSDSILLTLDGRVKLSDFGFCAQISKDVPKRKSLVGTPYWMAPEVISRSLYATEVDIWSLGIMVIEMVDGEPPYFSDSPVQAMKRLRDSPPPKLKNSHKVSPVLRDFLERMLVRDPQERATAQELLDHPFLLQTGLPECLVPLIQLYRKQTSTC
smiles,measurement,setting,value
c1ccc2c(-c3ccncc3)c[nH]c2c1,residual activity,[1],99%
O=C1NC(=O)/C(=C\c2ccc3nccnc3c2)S1,residual activity,[1],87%
COc1ccc2c(c1)/C(=C/c1cnc[nH]1)C(=O)N2,residual activity,[2],98%
same,residual activity,[3],53%
same,residual activity,[4],81%
same,residual activity,[5],44%
same,residual activity,[6],63%
same,residual activity,[7],81%
O=C1NC(=O)c2c1c1c3ccccc3n3c1c1c2c2ccccc2n1C1CCC3O1,residual activity,[2],19%
same,residual activity,[3],15%
same,residual activity,[8],8%
same,residual activity,[5],13%
same,residual activity,[6],81%
same,residual activity,[7],79%
O=C1Nc2ccc3ncsc3c2/C1=C/c1c[nH]cn1,residual activity,[9],70%
same,residual activity,[10],34%
same,residual activity,[2],83%
same,residual activity,[3],36%
same,residual activity,[1],46%
same,residual activity,[4],2%
same,residual activity,[8],64%
same,residual activity,[5],17%
same,residual activity,[6],72%
same,residual activity,[7],57%
N#C/C(=C(\N)Sc1ccc(N)cc1)c1ccccc1C(F)(F)F,residual activity,[1],122%
N#Cc1cnc2cnc(NCc3cccnc3)cc2c1Nc1ccc(F)c(Cl)c1,residual activity,[1],80%
CN[C@@H]1C[C@H]2O[C@@](C)([C@@H]1OC)n1c3ccccc3c3c4c(c5c6ccccc6n2c5c31)C(=O)NC4,residual activity,[6],0%
same,residual activity,[7],1%
